Where “and” joins values, the source holds several entries; their conditions need not be identical. Equal values may be shown once. Inconclusive results are not listed. Calls of active or inactive are those of the source. Unless noted, the call rests on the fitted dose curve; in most records, active means well fitted curve in the direction sought with a large enough effect in the repeat runs; inconclusive means weak or mixed curves; inactive means no such curve, though single readings can be large; an effect the other way counts as inactive or inconclusive.
What was measured:
[1] = qHTS assay to identify small molecule agonists of H2AX (AID 1224845; active means well fitted activation curve with a large enough effect in the signal ratio in the repeat runs, not every such curve was filed as active; the % refers to the signal ratio; further: potency means the concentration at half of the fitted maximal effect)
Outline: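 Wild-type CHO-K1 cells, plated overnight, exposed 3hr at 37C to 15 concentrations (0.76% DMSO final). Lysed, then HTRF anti-pH2AX (S139) cryptate and anti-H2AX-d2 antibodies, 24 hr room temperature; 665/620 nm emission read.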

[2] = qHTS assay to identify small molecule antagonists of the estrogen related receptor (ERR) signaling pathway from Tox21 library (AID 1224848); further: nearly all actives have a fitted effect of over 50% in size; further: potency means the concentration at half of the fitted maximal effect
Outline: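 Quantitative high-throughput format: ERR reporter cells (2,000/well) pre-incubated 6 h, treated 18 h at 37 C with compounds in DMSO alongside positive and negative controls, then read by ONE-Glo luminescence.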

[3] = qHTS assay to identify small molecule agonists of the estrogen related receptor (ERR) signaling pathway from Tox21 library (AID 1224849; calls by dose curve; further: on the % scale 0 is the no-effect control and ±100 the full control effect; nearly all actives have a fitted effect of over 15% in size); details: ERR reporter cell line, ONE-Glo luciferase, 18 h
Outline: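 Cells carrying the ERR reporter were plated and allowed to settle for 6 h, exposed to library compounds for 18 h at 37 C, then lysed with ONE-Glo and luminescence measured.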

[4] = qHTS RealTime-Glo MT Cell Viability Assay in HepG2 cells - 24 hour (AID 1224867); further: nearly all actives have a fitted effect of over 50% in size; further: potency means the concentration at half of the fitted maximal effect
Outline: (§1)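 Tox21 10K library screened in qHTS format on HepG2 cells carrying RealTime-Glo reagents. Compounds were added after a 5 h preincubation, and the luminescent signal from continuous culture was measured repeatedly during 40 h treatment.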

[5] = A CellTox Green Cytotoxicity Assay to monitor cytotoxicity in HEK293 cells - 0 hour (AID 1224869); further: on the % scale 0 is the no-effect control and ±100 the full control effect; nearly all actives have a fitted effect of over 50% in size
Outline: (§2)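 Cells (HEK293, 600/well) and dye reagent are dispensed together. After 5 h at 37 C, 23 nL compound is pinned in. Plates stay at 37 C for 40 h with fluorescence read at 0h, 8h, 16h, 24h, 32h and 40h.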

[6] = qHTS RealTime-Glo MT Cell Viability Assay in HepG2 cells - 40 hour (AID 1224870); further: nearly all actives have a fitted effect of over 50% in size; further: potency means the concentration at half of the fitted maximal effect
Outline: (§3)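 HepG2 cells (600/well) mixed with RealTime-Glo MT reagent, settled 5 h at 37 C/5% CO2 before compound addition. Nonlytic NanoLuc luminescence from viable-cell prosubstrate reduction read repeatedly during 40 h treatment at 37 C.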

[7] = A CellTox Green Cytotoxicity Assay to monitor cytotoxicity in HEK293 cells - 40 hour (AID 1224871); further: nearly all actives have a fitted effect of over 45% in size; further: potency means the concentration at half of the fitted maximal effect
Outline: as §2

[8] = qHTS RealTime-Glo MT Cell Viability Assay in HEK293 cells - 16 hour (AID 1224872); further: nearly all actives have a fitted effect of over 50% in size; further: potency means the concentration at half of the fitted maximal effect
Outline: (§4)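 Luminescence generated by NanoLuc from substrate produced by living HEK293 cells served as the viability signal. Each value reflects the reading at its stated time point during continuous 40 h compound exposure at 37 C.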

[9] = qHTS RealTime-Glo MT Cell Viability Assay in HEK293 cells - 40 hour (AID 1224874); details: RealTime-Glo luminescence; max response: active compounds read low; further: nearly all actives have a fitted effect of over 50% in size; further: potency means the concentration at half of the fitted maximal effect; on max response: on the % scale 0 is the no-effect control and ±100 the full control effect
Outline: (§5)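 Real-time viability in HEK293: signal arises when living cells convert a prosubstrate for NanoLuc in the medium, so luminescence tracks viable cell number. Compound (23 nL, DMSO) added 5 h post-seeding; kinetic reads at 0–40 h, 37 C.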

[10] = A CellTox Green Cytotoxicity Assay to monitor cytotoxicity in HepG2 cells - 16 hour (AID 1224876); further: nearly all actives have a fitted effect of over 45% in size; further: potency means the concentration at half of the fitted maximal effect
Outline: (§6)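 Cells and non-lytic dye reagent are dispensed together (600 HepG2 cells/well) and incubated 5 h before DMSO compound transfer. Kinetic fluorescence is then recorded in the same wells during 40 h at 37 C.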

[11] = qHTS RealTime-Glo MT Cell Viability Assay in HepG2 cells - 32 hour (AID 1224877); further: nearly all actives have a fitted effect of over 55% in size; further: potency means the concentration at half of the fitted maximal effect
Outline: as §1

[12] = A CellTox Green Cytotoxicity Assay to monitor cytotoxicity in HepG2 cells - 24 hour (AID 1224878); further: nearly all actives have a fitted effect of over 45% in size; further: potency means the concentration at half of the fitted maximal effect; on Cytotoxicity: on the % scale 0 is the no-effect control and ±100 the full control effect
Outline: as §6

[13] = A CellTox Green Cytotoxicity Assay to monitor cytotoxicity in HepG2 cells - 40 hour (AID 1224879); further: nearly all actives have a fitted effect of over 40% in size; further: potency means the concentration at half of the fitted maximal effect
Outline: as §6

[14] = qHTS RealTime-Glo MT Cell Viability Assay in HEK293 cells - 0 hour (AID 1224880); further: top concentration of the series differs between compounds; on the % scale 0 is the no-effect control and ±100 the full control effect; nearly all actives have a fitted effect of over 45% in size
Outline: as §5

[15] = A CellTox Green Cytotoxicity Assay to monitor cytotoxicity in HEK293 cells - 32 hour (AID 1224881); further: nearly all actives have a fitted effect of over 40% in size; further: potency means the concentration at half of the fitted maximal effect
Outline: as §2

[16] = qHTS RealTime-Glo MT Cell Viability Assay in HEK293 cells - 32 hour (AID 1224868); further: nearly all actives have a fitted effect of over 50% in size; further: potency means the concentration at half of the fitted maximal effect
Outline: as §4

[17] = qHTS RealTime-Glo MT Cell Viability Assay in HepG2 cells - 8 hour (AID 1224873); further: nearly all actives have a fitted effect of over 55% in size; further: potency means the concentration at half of the fitted maximal effect
Outline: as §3

[18] = A CellTox Green Cytotoxicity Assay to monitor cytotoxicity in HEK293 cells - 24 hour (AID 1224875); further: nearly all actives have a fitted effect of over 45% in size; further: potency means the concentration at half of the fitted maximal effect; on activity change: on the % scale 0 is the no-effect control and ±100 the full control effect
Outline: as §2

[19] = qHTS assay to identify small molecule agonists of H2AX - cell viability counter screen (AID 1224847; calls by dose curve; further: potency means the concentration at half of the fitted maximal effect; nearly all actives have a fitted effect of over 30% in size)
Outline: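 Wild-type CHO-K1 cells (10% FBS medium) were plated overnight at 37C, exposed to compounds at 15 concentrations for 3 hr at 37C (0.76% DMSO final), and viability was read as CellTiter-Glo luminescence after 30 min at room temperature.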

O=C1c2ccccc2C(=O)N1SC(Cl)(Cl)Cl
inactive: activity change, positive = activation ([3]; at 92.4 µM (top of the series)) -68.2% and -64.1% | Potency [5] | outcome [14]
active: Potency [1] 9.93 µM and 16 µM | Potency [2] 30.2 µM and 30.6 µM | Potency [4] 34.2 µM and 13.8 µM | Potency [6] 34.2 µM and 15.5 µM | Potency [7] 10.8 µM and 11 µM | Potency [8] 3.42 µM and 3.89 µM | Potency [9] 6.82 µM and 9.77 µM | Potency [10] 43 µM and 54.9 µM | Potency [11] 34.2 µM and 13.8 µM | Potency [12] 34.2 µM and 21.9 µM | Potency [13] 21.6 µM and 12.3 µM | Potency [15] 21.6 µM and 8.71 µM

CN(C)c1ccc(N=O)cc1
inactive: Potency [2] | Potency [5]
active: activity change, positive = activation ([3]; at 92.4 µM (top of the series)) -55.7% and -48.2% | Potency [4] 55.1 µM and 38.9 µM | Potency [16] 15.5 µM and 21.9 µM | Potency [6] 34.7 µM | Potency [7] 11 µM and 19.5 µM | Potency [8] 15.5 µM and 21.9 µM | Potency [17] 49.1 µM and 24.5 µM | Potency [9] 13.8 µM and 19.5 µM | Potency [18] 13.8 µM and 19.5 µM | Potency [11] 34.7 µM | Potency [12] 49.1 µM | Potency [13] 34.8 µM and 12.3 µM

CCCC[N+]1(C)[C@@H]2CC(OC(=O)[C@H](CO)c3ccccc3)C[C@H]1[C@@H]1O[C@@H]12 (stereo partly specified)
inactive: Potency [1] | Potency [4] | Potency [16] | Potency [5] | Potency [6] | Potency [7] | Potency [8] | Potency [17] | max response [9] 2.06% | Potency [18] | Potency [10] | Potency [11] | Potency [12] | Potency [13] | outcome [14] | Potency [15]

CC(C)(C)NCC(O)c1ccccc1Cl (stereo unspecified)
inactive: Potency [1] | Potency [2] | activity change, positive = activation ([3]; at 42.5 µM (top of the series)) 4.93% | Potency [4] | Potency [16] | Potency [6] | Potency [7] | Potency [8] | Potency [17] | max response [9] 4.08% | Potency [10] | Potency [11] | Potency [12] | Potency [13] | outcome [14] | Potency [15]

CC1(C)[C@H](C(=O)O[C@H](C#N)c2cccc(Oc3ccccc3)c2)[C@@H]1C=C(Br)Br
inactive: Potency [1] | activity change, positive = activation ([3]; at 92.4 µM (top of the series)) -23.2% and -24.2% | Potency [16] | Potency [5] | Potency [6] | Potency [7] | Potency [8] | max response [9] -8.94% and -16.3% | Potency [18] | Potency [10] | Potency [11] | Potency [13] | outcome [14]

CCCCCCCCCCCC[N+](C)(C)CCOc1ccccc1
active: Potency [19] 89.8 µM and 49.2 µM | Potency [2] 19.3 µM and 21.1 µM | Potency [16] 7.76 µM and 9.52 µM | Potency [6] 19.5 µM and 6.01 µM | Potency [7] 19.5 µM and 23.9 µM | Potency [8] 19.5 µM and 19 µM | Potency [17] 55 µM and 23.9 µM | Potency [9] 6.92 µM and 9.52 µM | Potency [18] 17.4 µM and 23.9 µM | Potency [10] 24.6 µM and 19 µM | Potency [11] 19.5 µM and 7.56 µM | Potency [12] 15.5 µM and 8.49 µM | Potency [13] 12.3 µM and 6.74 µM
inactive: activity change, positive = activation ([3]; at 42.5 µM (top of the series)) -65.5% | activity change, positive = activation ([3]; at 92.4 µM (top of the series)) -76.3% | Potency [5] | outcome [14]

Cc1cnc(C2=NC(C)(C(C)C)C(=O)N2)c(C(=O)O)c1 (stereo unspecified)
inactive: Potency [1] | Potency [4] | Potency [16] | Potency [6] | Potency [7] | Potency [8] | Potency [17] | max response [9] 12.6% | Potency [18] | Potency [10] | Potency [11] | Potency [13] | outcome [14]

CCCN(CCOc1c(Cl)cc(Cl)cc1Cl)C(=O)n1ccnc1
inactive: Potency [1] | activity change, positive = activation ([3]; at 92.4 µM (top of the series)) -62.9% and -57.3% | Potency [4] | Potency [5] | Potency [6] | Potency [7] | Potency [17] | Potency [18] | Potency [10] | Potency [11] | Potency [12] | outcome [14] | Potency [15]
active: Potency [2] 15.7 µM and 24.3 µM | Potency [8] 22.3 µM and 27.5 µM | Potency [13] 43.6 µM

O=P(OCC(Br)CBr)(OCC(Br)CBr)OCC(Br)CBr (stereo unspecified)
active: Potency [8] 22.2 µM
inactive: Potency [1] | Potency [4] | Potency [6] | Potency [7] | Potency [17] | Potency [18] | Potency [10] | Potency [11] | Potency [13] | outcome [14] | Potency [15]

COc1ccccc1N1CCNCC1
inactive: Potency [1] | Potency [4] | Potency [16] | Potency [5] | Potency [6] | Potency [7] | Potency [8] | max response [9] -1.42% | Potency [18] | Potency [10] | Potency [11] | Potency [12] | Potency [13] | outcome [14]

From PubChem BioAssay (Tox21)
